Assay [1] can be described thus: reduced mouse 2C T cell binding to pMHC/ICAM-1 vesicles – MLPCN validation set, flow cytometry, LFA-1/ICAM-1 modulator project, pilot screen (AID 2523;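 active means response below a set limit, under 55% cells CD8-positive and vesicle-bound, and CD8 cells' 90th-percentile brightness under 279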;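 on vesicle binding response: mean PE anti-B7-1 fluorescence of CD8+ cells relative to row control; 100% = QL9-loaded vesicles with DMSO vehicle in the same plate row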). Conditions: 2C mouse CD8+ T cells, at 7 µM, stronger effect = lower value; double positive events: measured here: CD8+/vesicle+ event percentage. For orientation: In flow cytometry, cells or beads pass a laser one at a time.

In assay [2] the target is Integrin beta-1 (Homo sapiens) + Integrin alpha-4 (Homo sapiens) (UniProt P13612+P05556). Briefly: alpha4beta1 integrin LIBS antibody binding reduction – U937 cells, HUTS-21 mAb, flow cytometry, validation set, VLA-4 allosteric modulator project, pilot screen (AID 2674;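 active means inhibition above 50%, about 3 SD of the validation set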;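 further: antibody binding induced by the VLA-4 ligand LDV present at three times its Kd; 0% = LDV ligand with antibody and no compound and 100% = antibody without LDV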). The conditions noted are these: HUTS-21 LIBS mAb binding, at 6.7 µM, stronger effect = higher value, binding induced by LDV ligand.
Integrin beta-1 (Homo sapiens) + Integrin alpha-4 (Homo sapiens), sequence (P05556 whole entry, looked up): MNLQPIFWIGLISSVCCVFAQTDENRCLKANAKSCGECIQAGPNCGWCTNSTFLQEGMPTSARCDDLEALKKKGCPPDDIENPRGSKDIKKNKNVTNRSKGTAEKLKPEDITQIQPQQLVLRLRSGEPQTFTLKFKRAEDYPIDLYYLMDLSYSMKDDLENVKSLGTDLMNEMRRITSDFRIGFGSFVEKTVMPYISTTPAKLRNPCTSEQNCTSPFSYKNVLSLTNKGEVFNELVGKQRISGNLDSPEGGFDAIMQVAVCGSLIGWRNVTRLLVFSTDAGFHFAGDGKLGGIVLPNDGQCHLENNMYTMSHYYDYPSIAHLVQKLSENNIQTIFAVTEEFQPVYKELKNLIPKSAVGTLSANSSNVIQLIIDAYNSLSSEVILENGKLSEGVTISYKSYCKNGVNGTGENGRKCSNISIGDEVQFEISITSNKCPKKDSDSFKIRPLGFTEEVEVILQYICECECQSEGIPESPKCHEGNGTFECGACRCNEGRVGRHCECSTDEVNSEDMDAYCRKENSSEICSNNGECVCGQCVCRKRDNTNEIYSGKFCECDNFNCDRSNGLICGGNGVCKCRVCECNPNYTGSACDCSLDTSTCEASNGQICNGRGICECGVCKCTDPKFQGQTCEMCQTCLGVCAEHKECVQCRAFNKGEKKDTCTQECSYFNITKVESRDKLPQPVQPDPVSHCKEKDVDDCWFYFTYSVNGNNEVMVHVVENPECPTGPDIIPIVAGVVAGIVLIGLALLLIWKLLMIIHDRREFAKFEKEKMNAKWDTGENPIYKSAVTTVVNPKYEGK
Integrin beta-1 (Homo sapiens) + Integrin alpha-4 (Homo sapiens), sequence (P13612 whole entry, looked up): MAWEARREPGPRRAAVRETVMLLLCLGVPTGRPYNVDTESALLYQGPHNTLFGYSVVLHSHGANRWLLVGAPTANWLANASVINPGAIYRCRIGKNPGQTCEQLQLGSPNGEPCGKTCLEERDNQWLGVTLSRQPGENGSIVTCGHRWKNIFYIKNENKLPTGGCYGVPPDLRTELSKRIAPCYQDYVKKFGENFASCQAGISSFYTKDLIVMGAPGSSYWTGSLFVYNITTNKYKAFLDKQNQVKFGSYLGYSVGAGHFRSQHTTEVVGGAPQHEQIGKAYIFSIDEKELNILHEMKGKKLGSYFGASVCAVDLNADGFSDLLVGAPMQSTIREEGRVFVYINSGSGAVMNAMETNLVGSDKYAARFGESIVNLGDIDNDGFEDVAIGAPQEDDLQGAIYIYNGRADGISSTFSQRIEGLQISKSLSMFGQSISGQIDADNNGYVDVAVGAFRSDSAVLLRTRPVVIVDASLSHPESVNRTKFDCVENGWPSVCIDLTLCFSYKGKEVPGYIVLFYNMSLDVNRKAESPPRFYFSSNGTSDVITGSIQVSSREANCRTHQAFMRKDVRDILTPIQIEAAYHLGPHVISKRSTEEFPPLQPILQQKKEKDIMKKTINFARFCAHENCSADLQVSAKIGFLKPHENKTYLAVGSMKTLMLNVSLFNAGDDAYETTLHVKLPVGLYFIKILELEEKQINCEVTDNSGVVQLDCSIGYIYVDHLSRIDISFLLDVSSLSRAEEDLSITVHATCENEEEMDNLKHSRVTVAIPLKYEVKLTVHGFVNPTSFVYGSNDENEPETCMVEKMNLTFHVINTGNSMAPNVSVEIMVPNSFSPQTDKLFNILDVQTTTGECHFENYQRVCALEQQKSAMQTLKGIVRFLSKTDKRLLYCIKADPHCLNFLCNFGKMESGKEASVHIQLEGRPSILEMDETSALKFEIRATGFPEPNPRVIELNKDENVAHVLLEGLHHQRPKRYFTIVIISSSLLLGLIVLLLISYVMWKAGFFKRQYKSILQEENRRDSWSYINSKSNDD

Assay [3] can be described thus: calorie-restriction mimetic ROS inhibitors, yeast – validation compound set, pilot screen (AID 2706;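 active means superoxide response below 65% of plate, a cut near 3 SD across the whole screen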;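 further: yeast exposed to compound for one week at 30 degrees C before staining; 100% = mean of all compound wells on the same plate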). The conditions noted are these: S. cerevisiae aging, superoxide DHE fluorescence; at 10 µM, stronger effect = lower value.
Assay [4] has as its target Beta-adrenergic receptor kinase 1 (Homo sapiens) (UniProt P25098). As to the kind of experiment: GRK2 binders displacing RNA aptamer, biochemical, validation, human GRK2, bead flow cytometry (AID 488806;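 active means aptamer binding inhibition above 30%, about 3 SD of noise from non-fluorescent compounds; inactive means inhibition at or below 30%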). The conditions noted are these: bead-bound GRK2, FAM-aptamer displacement, at 10 µM, stronger effect = higher value.
In assay [5] the target is Beta-2 adrenergic receptor (Homo sapiens) (UniProt P07550). Briefly: agonist-induced loss of surface beta2AR – cell-based, FAP fluorogen, flow cytometry, validation set, pilot screen (AID 504459).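 Further: agonist-driven loss of surface beta2AR via internalization measured by FAP dye flow cytometry.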 The conditions noted are these: Am2.2-beta2AR cells, at 10 µM, stronger effect = higher value.
Beta-2 adrenergic receptor (Homo sapiens), sequence (P07550 whole entry, looked up): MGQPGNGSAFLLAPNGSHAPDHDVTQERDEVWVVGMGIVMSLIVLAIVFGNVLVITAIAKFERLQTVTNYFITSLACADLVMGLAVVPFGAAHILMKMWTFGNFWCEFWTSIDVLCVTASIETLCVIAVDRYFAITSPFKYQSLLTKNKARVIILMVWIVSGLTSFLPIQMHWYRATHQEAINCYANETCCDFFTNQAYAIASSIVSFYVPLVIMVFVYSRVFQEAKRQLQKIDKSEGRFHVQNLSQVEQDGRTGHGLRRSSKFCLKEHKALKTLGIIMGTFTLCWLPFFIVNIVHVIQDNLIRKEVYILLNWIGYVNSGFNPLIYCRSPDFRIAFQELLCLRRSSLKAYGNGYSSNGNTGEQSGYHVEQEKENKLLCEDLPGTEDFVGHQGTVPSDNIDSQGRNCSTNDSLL
For assay [6], the target named is AP-2 complex subunit beta (Homo sapiens) (UniProt P63010). As to the kind of experiment: beta-arrestin/AP2 interaction blockers – biochemical, validation set, GST-AP2 beads, flow cytometry, pilot screen (AID 504541;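 active means inhibition above 54%, about 3 SD of non-fluorescent compounds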;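 further: AP2 carries R879A mutation and is captured from E. coli lysate; bead-bound FITC arrestin peptide fluorescence measuring arrestin peptide binding to AP2; 0% = DMSO wells and 100% = excess unlabeled arrestin peptide control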). Conditions: FITC arrestin peptide, at 10 µM, stronger effect = higher value, AP2 beta2 appendage fragment, R879A mutant.
AP-2 complex subunit beta (Homo sapiens), sequence (P63010 whole entry, looked up, the tested form may be a part, one chain of several): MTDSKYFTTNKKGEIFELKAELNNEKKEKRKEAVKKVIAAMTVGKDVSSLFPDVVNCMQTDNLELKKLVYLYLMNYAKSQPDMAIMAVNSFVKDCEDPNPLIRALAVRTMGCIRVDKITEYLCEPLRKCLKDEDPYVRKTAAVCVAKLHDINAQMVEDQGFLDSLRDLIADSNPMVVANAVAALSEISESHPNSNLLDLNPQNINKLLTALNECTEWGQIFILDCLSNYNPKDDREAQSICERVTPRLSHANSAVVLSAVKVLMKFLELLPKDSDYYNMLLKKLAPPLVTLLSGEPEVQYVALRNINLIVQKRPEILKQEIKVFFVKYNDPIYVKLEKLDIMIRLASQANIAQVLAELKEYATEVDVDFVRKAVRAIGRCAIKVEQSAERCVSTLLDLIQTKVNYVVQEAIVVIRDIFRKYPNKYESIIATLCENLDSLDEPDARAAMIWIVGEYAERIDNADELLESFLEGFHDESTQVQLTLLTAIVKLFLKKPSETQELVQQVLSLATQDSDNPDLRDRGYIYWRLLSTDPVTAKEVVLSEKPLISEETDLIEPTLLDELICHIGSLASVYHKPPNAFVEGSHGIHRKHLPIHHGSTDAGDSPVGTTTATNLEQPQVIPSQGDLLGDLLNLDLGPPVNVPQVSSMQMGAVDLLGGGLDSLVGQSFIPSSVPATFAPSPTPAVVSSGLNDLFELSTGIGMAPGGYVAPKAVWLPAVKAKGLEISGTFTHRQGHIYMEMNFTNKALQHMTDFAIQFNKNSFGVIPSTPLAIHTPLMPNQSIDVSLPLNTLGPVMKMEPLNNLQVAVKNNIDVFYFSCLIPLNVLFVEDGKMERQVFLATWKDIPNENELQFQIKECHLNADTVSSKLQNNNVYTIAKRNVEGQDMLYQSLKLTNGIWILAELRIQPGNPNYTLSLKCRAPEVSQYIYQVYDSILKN
A short description of assay [7]: cytosolic pH regulators acting via V-ATPase – S. cerevisiae, pHLuorin, HTS validation (AID 504600; in the data active means response above about 15%;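 further: plate controls were DMSO for no effect and reference compound for full effect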). The conditions noted are these: V-ATPase proton transport, at 10 µM, stronger effect = higher value.
Assay [8] has as its system anti-desmoglein-3 scFv antibody binding to human DSG3. Briefly: blockers of pathogenic pemphigus antibody–desmoglein-3 binding – biochemical, validation compound set, bead-based, flow cytometry, pilot screen (AID 588368;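 active means binding below the plate cutoff, the plate median minus 3 SD, with a reading above zero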;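 further: signal is the median channel fluorescence of bead-bound GFP antibody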). The conditions noted are these: Protein G beads, DSG3-Fc, scFv-GFP binding, at 10 µM, stronger effect = lower value.
The nature of assay [9]: Nile Red efflux blockade in pump-expressing yeast – validation compound set, multiplex, phenotypic, pilot screen (AID 588506;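 active means efflux inhibition above 0.42, the validation set average plus 4 SD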;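 further: Nile Red retained in cells so higher fluorescence means more efflux inhibition; 0 = negative control wells and 1 = enniatin B 25 µM full block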). The conditions noted are these: S. cerevisiae pump-expressing triplex, Nile Red efflux flow cytometry; at 10 µM; stronger effect = higher value; the pumps come from Candida albicans.
The target of assay [10] is ATP-binding cassette sub-family B member 6 (Homo sapiens) (UniProt Q9NP58). As to the kind of experiment: blockers of ABCB6-driven porphyrin uptake – K562-ABCB6 cells, flow cytometry, validation set, pilot screen (AID 588550;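 active means inhibition above the screen-wide mean plus 3 SD, about 51%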;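 further: 0% = DMSO wells and 100% = benzethonium chloride 70 µM positive control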). Conditions: K562-ABCB6 porphyrin accumulation, 1 h, at 10 µM, stronger effect = higher value.
ATP-binding cassette sub-family B member 6 (Homo sapiens), sequence (Q9NP58 whole entry, looked up): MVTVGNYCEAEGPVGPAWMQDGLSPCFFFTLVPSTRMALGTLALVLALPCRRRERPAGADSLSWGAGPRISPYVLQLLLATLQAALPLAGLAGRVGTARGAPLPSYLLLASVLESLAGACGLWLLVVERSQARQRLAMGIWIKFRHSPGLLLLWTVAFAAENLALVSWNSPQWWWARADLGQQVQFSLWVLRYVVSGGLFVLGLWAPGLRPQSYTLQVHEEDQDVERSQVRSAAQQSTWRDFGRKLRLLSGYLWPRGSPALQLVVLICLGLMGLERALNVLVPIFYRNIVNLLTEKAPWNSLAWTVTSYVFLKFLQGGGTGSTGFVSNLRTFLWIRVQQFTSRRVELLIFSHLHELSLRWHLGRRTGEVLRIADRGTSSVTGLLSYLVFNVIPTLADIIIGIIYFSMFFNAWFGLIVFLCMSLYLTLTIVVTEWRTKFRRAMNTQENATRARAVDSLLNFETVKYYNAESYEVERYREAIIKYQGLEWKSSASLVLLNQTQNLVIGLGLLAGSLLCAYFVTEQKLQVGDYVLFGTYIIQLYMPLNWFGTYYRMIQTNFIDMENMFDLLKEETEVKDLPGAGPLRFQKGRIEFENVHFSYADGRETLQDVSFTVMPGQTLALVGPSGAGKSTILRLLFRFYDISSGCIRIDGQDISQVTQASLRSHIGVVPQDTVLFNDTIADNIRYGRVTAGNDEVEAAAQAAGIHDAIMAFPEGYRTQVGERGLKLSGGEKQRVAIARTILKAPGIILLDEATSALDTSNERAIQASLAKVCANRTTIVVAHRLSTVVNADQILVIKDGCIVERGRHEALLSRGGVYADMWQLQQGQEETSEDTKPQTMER
Assay [11] can be described thus: AML differentiation inducers, ER-HoxA9 marrow cells – cell-based, GFP/MAC1 double positive, flow cytometry, validation set, primary screen (AID 588685;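 active means differentiation response of at least 50%, scaled between solvent and reference control, from cells with both markers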;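 further: compound exposure lasts four days before antibody staining and flow analysis; 0% = DMSO wells and 100% = 5 µM fulvestrant positive control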). Conditions: stronger effect = higher value, normalized: vehicle 0, fulvestrant 100.

Active and inactive are the calls of the source.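 How the source made its calls, unless noted: active means percent response above 42, roughly 3 SD of non-fluorescent test compounds; inactive means the rest.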

Beta-adrenergic receptor kinase 1 (Homo sapiens), sequence (P25098 whole entry, looked up): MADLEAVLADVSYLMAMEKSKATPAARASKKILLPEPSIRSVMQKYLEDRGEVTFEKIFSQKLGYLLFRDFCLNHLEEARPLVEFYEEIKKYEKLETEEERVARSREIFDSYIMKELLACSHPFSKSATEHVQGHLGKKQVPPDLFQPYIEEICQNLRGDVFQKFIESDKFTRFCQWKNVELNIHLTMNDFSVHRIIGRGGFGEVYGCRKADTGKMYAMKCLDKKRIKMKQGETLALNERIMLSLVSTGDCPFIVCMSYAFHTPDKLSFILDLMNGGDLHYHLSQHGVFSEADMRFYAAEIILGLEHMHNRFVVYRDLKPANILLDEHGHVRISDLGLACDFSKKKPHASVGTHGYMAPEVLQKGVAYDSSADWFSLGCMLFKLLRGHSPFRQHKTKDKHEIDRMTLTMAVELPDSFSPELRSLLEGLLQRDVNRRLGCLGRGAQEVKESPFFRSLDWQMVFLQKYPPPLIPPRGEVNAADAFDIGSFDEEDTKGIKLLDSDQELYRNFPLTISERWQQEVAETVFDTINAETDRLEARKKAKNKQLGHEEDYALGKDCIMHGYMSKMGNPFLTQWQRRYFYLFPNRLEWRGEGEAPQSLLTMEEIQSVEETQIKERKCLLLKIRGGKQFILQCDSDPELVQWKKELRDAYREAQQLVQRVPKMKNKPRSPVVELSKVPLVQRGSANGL

For `CCN(CC)C(=S)SSC(=S)N(CC)CC`, the double positive events in assay [1] is 59.7%. The vesicle binding response in assay [1] was 164% (inactive). Moreover, the inhibition (usually the drop in the measured response relative to a control, in per cent) was 27.8% (inactive) in assay [2], 3.89% (inactive) in assay [6] and 4% (inactive) in assay [10]. Besides, in assay [3], the superoxide response (% of plate) is 109% (inactive). In assay [4], the aptamer binding inhibition was 4% (inactive). The results for the response in assay [5] and in assay [7] were 14.2% (inactive) and -29.5% (inactive), respectively. Also, the binding (% of control) in [8] is 100% (inactive). Moreover, the efflux inhibition (fraction of control) in assay [9] is -0.13 (inactive). Also, the differentiation response in [11] is -0.06% (inactive).

As to `COc1cccc(OC2OC3COC(C)(C)OC3C(O)C2NC(C)=O)c1` (configuration not stated), the double positive events in assay [1] was 63.6%. Besides, the vesicle binding response in assay [1] is 203% (inactive). The inhibition was 5.61% (inactive) in [2], 2.96% (inactive) in assay [6] and 30% (inactive) in assay [10]. Moreover, the superoxide response (% of plate) in assay [3] was 97.8% (inactive). For the same compound, the aptamer binding inhibition in assay [4] was 2% (inactive). The figures for the response in assay [5] and in [7] were 2.82% (inactive) and 6.08% (inactive), respectively. For the same compound, in [8], the binding (% of control) was 103% (inactive). Further, the efflux inhibition (fraction of control) in assay [9] is 0.1 (inactive). In addition, the differentiation response in assay [11] is -11.9% (inactive).

In assay [1], `CC1/C(=C\c2ccc(Cl)cc2)C(=O)C2CC1C2(C)C` (configuration not stated) showed a double positive events of 60.1%. Besides, in assay [1], the vesicle binding response was 168% (inactive). Also, the inhibition in [2] is -3.16% (inactive); in assay [6], -1.54% (inactive); in assay [10], 9% (inactive). In addition, the superoxide response (% of plate) in assay [3] is 94.9% (inactive). The aptamer binding inhibition in [4] is 2% (inactive). Moreover, the response in assay [5] is -15.2% (inactive); in assay [7] it was 0.95% (inactive). Moreover, in assay [8], the binding (% of control) was 99.9% (inactive). Further, the efflux inhibition (fraction of control) in [9] is 0.05 (inactive). Moreover, the differentiation response in [11] is -5.6% (inactive).

In turn, `COc1ccc(CC(=O)N2CC3(C)CC2CC(C)(C)C3)cc1OC` (configuration not stated) registered a double positive events in assay [1] of 64.1%. In addition, the vesicle binding response in [1] is 255% (inactive). In addition, the inhibition was -5.89% (inactive) in [2], -2.57% (inactive) in assay [6] and 3% (inactive) in assay [10]. Moreover, the superoxide response (% of plate) in [3] was 91.8% (inactive). In assay [4], the aptamer binding inhibition is 1% (inactive). The figures for the response in assay [5] and in [7] were -7.91% (inactive) and 1.81% (inactive), respectively. The binding (% of control) in assay [8] was 102% (inactive). Moreover, the efflux inhibition (fraction of control) in [9] was 0.44 (active). Besides, the differentiation response in [11] is 5.6% (inactive).

For the compound `CCc1cc2c3c(c(=O)oc2cc1O)CCCC3`, the double positive events in assay [1] is 67.8%. The vesicle binding response in assay [1] was 257% (inactive). Moreover, the inhibition in assay [2] is -18.2% (inactive); in [6], -7.42% (inactive); in assay [10] it was 11% (inactive). Moreover, the superoxide response (% of plate) in assay [3] was 93.2% (inactive). For the same compound, the aptamer binding inhibition in [4] is 1% (inactive). Besides, the results for the response in [5] and in assay [7] were 1.88% (inactive) and 2.52% (inactive), respectively. For the same compound, the binding (% of control) in assay [8] was 99.5% (inactive). The efflux inhibition (fraction of control) in assay [9] was -0.21 (inactive). Moreover, the differentiation response in assay [11] was 4% (inactive).

Take `CC(C)=CCCC(C)CN1CCC(N2CCC(C(=O)N3CCCC3)CC2)CC1` (configuration not stated): the double positive events in assay [1] is 66.5%. For the same compound, the vesicle binding response in [1] was 278% (inactive). The values for the inhibition in assay [2], in [6] and in assay [10] were -11.3% (inactive), -10.9% (inactive) and 5% (inactive), respectively. For the same compound, the superoxide response (% of plate) in assay [3] is 93.3% (inactive). For the same compound, the aptamer binding inhibition in [4] was -12% (inactive). In addition, the results for the response in [5] and in assay [7] were 35% (inactive) and -0.07% (inactive), respectively. The binding (% of control) in assay [8] was 106% (inactive). The efflux inhibition (fraction of control) in assay [9] is -0.03 (inactive). Besides, the differentiation response in assay [11] was -7.2% (inactive).
